PubChem BioAssay AID1851 (National Center for Advancing Translational Sciences (NCATS), 2009)
Among all 16,000 compounds or so, about 5,100 (32%) were called active. Roughly 25% stayed inconclusive and do not appear here. The list shows a part of the results. Values without a mark were called inactive. Calls come from the whole dose curve; as a rule, active = well fitted curve in the direction sought with a large enough effect; inconclusive = small, poorly fitted or top-dose-only effect, or effect the other way; inactive = no such curve, though single readings can be large or run the other way.

Target: Cytochrome P450 3A4 (Homo sapiens) (UniProt P08684)
Test: Cytochrome panel assay with activity outcomes
Conditions: recombinant CYP, pro-luciferin dealkylation, luminescence, p450-cyp3a4; series mostly up to 57.1 µM; activity, negative = inhibition: at the top concentration
% is set by controls: 0 for no effect and ±100 for the full control effect.

Chain of Cytochrome P450 3A4 (Homo sapiens) (P08684 whole entry, looked up): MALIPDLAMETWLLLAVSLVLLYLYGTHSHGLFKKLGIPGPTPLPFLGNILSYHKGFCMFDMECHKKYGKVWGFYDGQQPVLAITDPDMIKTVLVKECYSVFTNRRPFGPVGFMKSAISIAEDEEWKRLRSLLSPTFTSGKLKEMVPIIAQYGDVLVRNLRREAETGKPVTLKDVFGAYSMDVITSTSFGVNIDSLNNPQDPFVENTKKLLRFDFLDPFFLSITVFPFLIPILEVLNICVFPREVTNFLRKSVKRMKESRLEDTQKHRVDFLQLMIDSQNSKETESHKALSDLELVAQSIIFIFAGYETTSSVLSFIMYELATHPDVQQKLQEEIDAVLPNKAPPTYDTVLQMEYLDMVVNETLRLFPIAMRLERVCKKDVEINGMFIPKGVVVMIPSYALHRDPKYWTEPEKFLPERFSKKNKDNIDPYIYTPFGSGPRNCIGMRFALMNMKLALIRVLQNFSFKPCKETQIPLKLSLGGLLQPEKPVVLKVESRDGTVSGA

| Compound | activity, negative = inhibition | AC50 |
| --- | --- | --- |
| COc1ccccc1CN(Cc1cc2cc3c(cc2[nH]c1=O)OCCO3)Cc1nnnn1Cc1ccco1 | – | 10 µM (active) |
| Clc1ccc2c(NCCNc3ccnc4cc(Cl)ccc34)ccnc2c1 | 4.32% [at 11.4 µM] | – |
| c1ccc2c(c1)c1ccccc1n2Cn1c2ccccc2c2ccccc21 | -21.4% [at 11.4 µM] | – |
| O=C(O)CSc1cc(C(F)(F)F)nc(-c2ccccn2)n1 | -5.8% | – |
| C=CC[N+]1(CC#CCOC(c2ccccc2)c2ccccc2)CCOCC1 | -28.5% | – |
| O=C(COc1ccccc1Cl)NC(=S)Nc1cccc(NC(=O)c2ccccc2Cl)c1 | 7.56% [at 2.29 µM] | – |
| COc1ccc2nc(N3CCCC(C(=O)NCCCN4CCN(C)CC4)C3)sc2c1 (stereo not given) | -20.9% | – |
| c1ccc2c(NC3CC3)nc(-c3ccoc3)nc2c1 | – | 3.98 µM (active) |
| OC[C@@H](O)[C@@H](O)[C@@H](O)[C@@H](O)c1nc2ccc(Cl)cc2[nH]1 | -5.7% [at 11.4 µM] | – |
| CCOc1ccc(C(=O)Cc2cc(OC)c(OC)cc2[N+](=O)[O-])cc1 | – | 7.94 µM (active) |
| c1ccc(-c2nc3ccccn3c2NCc2ccc3c(c2)OCO3)cc1 | – | 0.501 µM (active) |
| Cn1cccc1C(=O)N1CCC2(CC1)CN(Cc1cc(C(F)(F)F)cc(C(F)(F)F)c1)C2 | 9.35% | – |
| CC(C)(C)N(NC(=O)Nc1ccc(Cl)c(Cl)c1)C(=O)c1ccccc1 | – | 14.1 µM (active) |
| Cc1cccc(C)c1OC1(c2ccccc2)OC(=O)c2ccccc21 (stereo not given) | – | 8.91 µM (active) |
| CS(=O)(=O)Nc1cccc(-c2nc(NCc3ccccc3)c3ccccc3n2)c1 | – | 3.16 µM (active) |
| NC(=O)NC(=O)[C@H]1CCCC[C@@H]1C(=O)O | 2.92% [at 11.4 µM] | – |
| Cc1ccc(NC(=O)NNS(=O)(=O)c2ccc(Br)cc2)cc1 | 29.9% | – |
| COc1ccccc1N1CCN(c2nc3c(C)cccn3c(=O)c2C=O)CC1 | – | 15.8 µM (active) |
| Cc1ccc(C2NC(c3ccc(C)cc3)C(C)C(=NO)C2C)cc1 (stereo not given) | – | 14.1 µM (active) |
| CN(C)c1ccc(-c2cncnc2N(C)Cc2ccco2)cc1 | – | 0.631 µM (active) |
| COc1ccc([N+](=O)[O-])cc1COc1ccc2c(-c3ccccc3)cc(=O)oc2c1 | -22.6% | – |
| O=C(O)c1ccc(C(=O)O)c(C(=O)O)c1.[NH-][C@@H]1CCCC[C@@H]1[NH-].[Pt] | 18.9% [at 11.4 µM] | – |
| O=[N+]([O-])c1ccc(-c2cnc(SCc3ccccc3Cl)[nH]2)cc1 | – | 14.1 µM (active) |
| Cn1cc(C2=C(c3ccc(Cl)cc3Cl)C(=O)NC2=O)c2ccccc21 | – | 2.51 µM (active) |
| Cc1cccc(C)c1-n1c(SCC(=O)NCc2ccco2)nc2ccccc2c1=O | – | 3.98 µM (active) |

| Compound | activity, negative = inhibition | AC50 |
| --- | --- | --- |
| C=CCNc1oc(/C=C/c2ccccc2)nc1C#N | – | 15.8 µM (active) |
| COc1cccc(Nc2ncc3nc(C)c(=O)n(CCC#N)c3n2)c1 | – | 12.6 µM (active) |
| O=C1C(=O)c2ccccc2C(O)=C1C1CCC(c2ccc(Cl)cc2)CC1 (stereo not given) | -8.47% [at 25.6 µM] | – |
| CN(C)S(=O)(=O)c1ccc(NC(=O)COC(=O)c2ccccn2)cc1 | -17.6% | – |
| CC(=O)NCCNc1ncnc2ccc(-c3ccccc3C(F)(F)F)cc12 | – | 6.31 µM (active) |
| OC[C@@H]1NC[C@@H](O)[C@H]1O | 3.03% | – |
| O=C(O)/C(=C\c1ccccc1)c1ccccc1 | -6.04% [at 11.4 µM] | – |
| O=C(c1cccc(F)c1)N1CCC2(CCCN(C(c3ccccc3)c3ccccc3)C2)CC1 | -29.9% | – |
| COc1ccc(C(=O)Nc2cccc3c2C(=O)NC3=O)cc1S(=O)(=O)N1CCOCC1 | 1.45% [at 2.29 µM] | – |
| COCCNc1ccnc(-c2ccccc2CN(C)C)n1 | -19.7% | – |
| Cc1cc(NC(=O)COC(=O)c2ccc(NS(=O)(=O)c3ccc(C)c(C)c3)cc2)no1 | – | 5.01 µM (active) |
| O=C(O)Cc1cc2ccccc2nc1C(=O)O | 9.42% | – |
| CCC/C=C(\CCC)C(NC(=O)C(C)(C)C)c1ccc(C(=O)OC)cc1 (stereo not given) | – | 10 µM (active) |
| CC(=O)N1CCc2cc(S(=O)(=O)CCC(=O)Nc3c(C)n(C)n(-c4ccccc4)c3=O)ccc21 | -22.1% | – |
| O=C(Nc1ccccc1)N1CC2(CCN(C(=O)c3cnccn3)CC2)C1 | 0.638% | – |
| COc1cc(CNCCN2CCOCC2)ccc1OCc1ccccc1Cl | – | 15.8 µM (active) |
| COn1c(SC(C)C)nc2ccccc2c1=O | 5.93% [at 11.4 µM] | – |
| COc1ccc(CNn2c(C)nc3ccccc3c2=O)cc1 | – | 3.98 µM (active) |
| O=C1C(O)=C(O)C(=O)C(O)=C1O | -16.8% [at 25.6 µM] | – |
| CC(C)CC(=O)Nc1ccccc1-c1nnn(CC(=O)N2CCc3ccccc3C2)n1 | -9.5% | – |
| Cc1ccc(C(=O)C2=C(O)C(=O)N(CCCn3ccnc3)C2c2ccc(OC(C)C)cc2)o1 (stereo not given) | – | 7.94 µM (active) |
| CCOc1cc(/C=N/NC(=O)COc2cccc(C)c2)ccc1OC(=O)c1cccs1 | – | 14.1 µM (active) |
| N#Cc1cc(N)ccc1Sc1ccc(Cl)cc1 | – | 5.62 µM (active) |
| COC(=O)N1CCC[C@@]2(CCN(c3ccccn3)C2)C1 | -29.4% | – |
| COc1cccc(-c2nc(NCCNC(C)=O)c3ccccc3n2)c1 | – | 12.6 µM (active) |
